Data as given in the supplement of paper PMC6288085.
Counter-ions that a name gives are not always drawn. ± gives the uncertainty stated by the source.

Each compound was assayed on Caenorhabditis elegans N2 (assay: food intake (mean delta OD600 / animal over 72 h) with 50 uM loxapine co-treatment (OD600 units per animal); higher = more food eaten (less suppression of loxapine-induced hyperphagia)). Conditions: first compound 33 µM, loxapine concentration 50 µM.
Protocol: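 C. elegans N2 adults (FUDR-sterilised, day 1) in 96-well plates fed gamma-irradiated bacteria. Each library drug (MedChemExpress FDA-approved library) at 33 uM was combined with loxapine at 50 uM. Food intake was measured as bacterial clearance: the change in OD600 from day 1 to 72 h, normalised per animal (mean over 14-21 wells of about 10-12 worms). Drugs flagged for bacterial lysis or sickness were excluded by the authors.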

| Compound | food intake |
| --- | --- |
| O=[N+]([O-])C(Br)(CO)CO [bronopol] + CN1CCN(C2=Nc3ccccc3Oc3ccc(Cl)cc32)CC1 [loxapine] | 0.0259 ± 0.0077 |
| C=CCN1CC[C@]23c4c5ccc(O)c4O[C@H]2C(=O)CC[C@@]3(O)[C@H]1C5 [naloxone (hydrochloride)] + CN1CCN(C2=Nc3ccccc3Oc3ccc(Cl)cc32)CC1 [loxapine] | 0.0254 ± 0.0053 |
| CCCCCCCCCCC(=O)O[C@H]1CC[C@H]2[C@@H]3CCC4=CC(=O)CC[C@]4(C)[C@H]3CC[C@]12C [testosterone (undecanoate)] + CN1CCN(C2=Nc3ccccc3Oc3ccc(Cl)cc32)CC1 [loxapine] | 0.0238 ± 0.0023 |
| C[C@]12CCC(=O)C(O)=C1CC[C@@H]1[C@@H]2CC[C@]2(C)C(=O)CC[C@@H]12 [formestane] + CN1CCN(C2=Nc3ccccc3Oc3ccc(Cl)cc32)CC1 [loxapine] | 0.0217 ± 0.0021 |
| CCC1(c2cccc(O)c2)CCCCN(C)C1 (configuration not stated) [meptazinol (hydrochloride)] + CN1CCN(C2=Nc3ccccc3Oc3ccc(Cl)cc32)CC1 [loxapine] | 0.0231 ± 0.0039 |
| Cc1ccc(O)cc1.Cc1cccc(O)c1.Cc1ccccc1O [cresol] + CN1CCN(C2=Nc3ccccc3Oc3ccc(Cl)cc32)CC1 [loxapine] | 0.0212 ± 0.0037 |
| CN1[C@@H]2CC(O)C[C@H]1[C@@H]1O[C@@H]12 (some centres not stated) [scopine (hydrochloride)] + CN1CCN(C2=Nc3ccccc3Oc3ccc(Cl)cc32)CC1 [loxapine] | 0.00616 ± 0.012 |
| Oc1cccc2cccnc12 [8-hydroxyquinoline] + CN1CCN(C2=Nc3ccccc3Oc3ccc(Cl)cc32)CC1 [loxapine] | 0.0224 ± 0.0032 |
| O=C(N/N=C/c1ccc([N+](=O)[O-])o1)c1cc([N+](=O)[O-])cc([N+](=O)[O-])c1O [nifursol] + CN1CCN(C2=Nc3ccccc3Oc3ccc(Cl)cc32)CC1 [loxapine] | 0.0249 ± 0.0032 |
| COc1ccc(CN2CCNCC2)c(OC)c1OC [trimetazidine (dihydrochloride)] + CN1CCN(C2=Nc3ccccc3Oc3ccc(Cl)cc32)CC1 [loxapine] | 0.0224 ± 0.003 |
| C[N+](C)(C)CCCCCCCCCC[N+](C)(C)C [decamethonium (bromide)] + CN1CCN(C2=Nc3ccccc3Oc3ccc(Cl)cc32)CC1 [loxapine] | 0.0222 ± 0.0054 |
| COc1cc2c(cc1OC)C1CC(=O)C(CC(C)C)CN1CC2 (configuration not stated) [tetrabenazine] + CN1CCN(C2=Nc3ccccc3Oc3ccc(Cl)cc32)CC1 [loxapine] | 0.0274 ± 0.017 |
